Bioassay records from PubChem BioAssay.
An excerpt weighted towards active compounds, which were near 2% of everything screened.
CtBP-E1A inh: qHTS Assay for Inhibitors of the CtBP/E1A Interaction. AID 651724, 2012. AlphaScreen GST-E1A/His-CtBP binding, 1536-well; hits give low values. actives 0.49% (n = 340,000). activity change, % (no concentration beside the values)
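AlphaScreen with 125 nM GST-E1A and 125 nM His-CtBP (5X stocks) in Tris pH 8.0, 300 mM NaCl, BSA, Tween 20, TCEP. Compounds preincubated 2 h at 37 deg C, then glutathione donor/nickel acceptor beads added for 1 h at 37 deg C in dark.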
KCNH2 WT inh: qHTS for Inhibitors of KCHN2 3.1: Wildtype qHTS | AID 720551, 2013 | U2OS, BacMam KCNH2, thallium flux FluxOr; hits give low values | Voltage-gated inwardly rectifying potassium channel KCNH2 (Homo sapiens), Q12809 | actives 0.37% (n = 340,000) | activity change, % at 1.84 µM;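 active = maximum activity change below -70%; inconclusive = maximum activity change between -70% and -50%; inactive = maximum activity change above -50%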
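U2OS cells transduced with wild-type KCNH2 virus are loaded with FluxOr dye for 45 min, and thallium flux is measured in kinetic reads before and after stimulation buffer. Rate constants are normalized to DMSO controls.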
Six1-Eya2 blk: qHTS Assay for Inhibitors of the Six1/Eya2 Interaction. Homeobox protein SIX1 (Homo sapiens) + Protein phosphatase EYA2 (Homo sapiens), …. AlphaScreen GST-Six1/His-Eya2 binding, biochemical; hits give low values. activity change, % (no concentration beside the values). actives 0.56% (n = 360,000). AID 651725, 2012
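AlphaScreen luminescence read after one hour at 37 °C in darkness. Pin-transferred compounds met GST-Six1 and His-Eya2 protein (5X stock 250 nM/500 nM) plus glutathione donor and Ni-chelate acceptor beads (5X, 50 ug/mL).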
KCNH2 3.1 inh: qHTS for Inhibitors of KCHN2 3.1: Mutant qHTS | activity change, % (tested at about 1.8 µM) | actives 0.95% (n = 340,000) | Potassium voltage-gated channel subfamily H member 2, brain isoform KCNH2 3.1 (human) | AID 720553, 2013 | U2OS KCNH2 3.1, thallium flux FluxOr; hits give low values;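 active = maximum activity change below -70%; inconclusive = maximum activity change from -70% to -50%; inactive = maximum activity change above -50%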;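 note: thallium influx rate constant from kinetic fluorescence after stimulation buffer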
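Measured as rate of thallium-driven FluxOr signal in transduced U2OS cells carrying the 3.1 channel, read kinetically for 2 min upon stimulation; values are rate constants scaled to DMSO control wells.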
KDM4E inh: qHTS Assay for Inhibitors of Human Jumonji Domain Containing 2E (JMJD2E). Lysine-specific demethylase 4E (Homo sapiens), B2RXH2. JMJD2E catalytic domain, FDH-coupled NADH fluorescence (FDH is formaldehyde dehydrogenase). Potency, µM (titrated, usually from 57.1 µM), without a hit: at the highest dose activity change, negative = inhibition, most hits filed as inhibitors. actives 1.6% (n = 230,000). AID 2147, 2009; active = well fitted inhibition curve with a large enough effect, not every such curve was filed as active; inconclusive = small, poorly fitted or top-dose-only effect, or another doubt; inactive = no such curve, though single readings can be large or run the other way;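 note: potency is the fitted concentration of half-maximal effect; 0% = wells with enzyme and -100% = buffer wells without enzyme; nearly all actives have a fitted effect of over 50% in size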
Target sequence (B2RXH2 1-337 limits assumed): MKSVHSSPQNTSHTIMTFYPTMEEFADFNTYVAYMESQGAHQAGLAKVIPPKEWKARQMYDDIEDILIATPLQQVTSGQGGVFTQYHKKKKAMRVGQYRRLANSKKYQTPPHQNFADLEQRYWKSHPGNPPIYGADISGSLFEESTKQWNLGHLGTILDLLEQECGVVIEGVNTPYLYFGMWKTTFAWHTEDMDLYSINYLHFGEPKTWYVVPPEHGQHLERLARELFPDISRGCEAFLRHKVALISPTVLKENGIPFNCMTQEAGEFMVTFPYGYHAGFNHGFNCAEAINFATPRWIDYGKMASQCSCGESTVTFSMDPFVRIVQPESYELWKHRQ
Active calls of the source: *; ? = inconclusive; . = no result shown; ! = a repeat was not active. Cut-off read from the data, not from the text of the source, unless noted: active = activity change below about -65%; inconclusive = mostly about -30% to -63%; inactive = weaker than that. Unless noted, % is set by controls: 0 for no effect and ±100 for the full control effect.

SMILES | CtBP-E1A inh | KCNH2 WT inh | Six1-Eya2 blk | KCNH2 3.1 inh | KDM4E inh
c1ccc(-c2nn[nH]n2)nc1 | -72* | -1 | -87* | 3 | ?
Cc1ccc(S(=O)(=O)/N=C2/NC(=O)/C(=C\c3ccccc3)S2)cc1 | -2 | 5 | -7 | 11 | .
Cc1cc2n(n1)C(c1cn(-c3ccccc3)nc1C)Nc1c(C)cccc1-2 (stereo unspecified) | -6 | 3 | 0 | -10 | ?
CC(C)CN1C=C2C(=O)C(C)(OC(=O)C3CCCC3)C(=O)C=C2C=C1c1ccsc1 (stereo unspecified) | . | 4 | -3 | 30 | 32µM*!
Cc1noc(C)c1COC(=O)[C@@H](NC(=O)c1ccccc1)C(C)C | 1 | -24 | 19 | 10 | 4%
Cc1csc2nc(NC(=O)c3ccccc3)sc(=O)c12 | 4 | -2 | -18 | -79* | 7%
COC(=O)C/C=C/[C@@H](C)[C@@H](/C=N/OC[C@H]1O[C@H](c2ccccc2)C=C[C@@H]1Oc1ccc(OC)cc1)OC | . | . | . | . | -7%
O=C(CSc1ncnc2c1oc1ccccc12)Nc1cccc(F)c1 | -6 | -1 | 6 | -7 | -2%
CCN(CC(=O)Nc1ccccc1OC)C(=O)C1CC2C=CC1C2 (stereo unspecified) | -4 | 4 | 3 | 6 | 2%
O=c1nc2s/c(=C\c3ccco3)c(=O)n2nc1Cc1ccc(F)cc1 | -80* | -2 | -81* | 15 | -8%
CCCOc1ccc(S(=O)(=O)NCCCN2CCOCC2)c2ccccc12 | 6 | -206* | 0 | -13 | -1%
CCCCc1nc2cc(C(=O)N3CCN(c4nc(C)cnc4C)CC3)ccc2o1 | -5 | -5 | -1 | -77* | .
Cc1ccc(C(=O)NC2CCS(=O)(=O)C2)cc1S(=O)(=O)N1CCCCCC1 (stereo unspecified) | -8 | 14 | 17 | -114* | 4%
COc1ccc(/C=C/C(=O)NC(=S)Nc2ccc(S(=O)(=O)Nc3ccc(OC)nn3)cc2)cc1 | -77* | -5 | ? | 9 | -1%
Cc1cc(NC(=O)COc2ccccc2)n(-c2ccccc2)n1 | -3 | 1 | 0 | 19 | 2%
Cc1c(C(=O)N2CCN(CCc3ccccn3)CC2)oc2ccc(Cl)cc12 | -9 | -8 | -1 | -103* | .
CC1/C(=N/O)C(CN(C)C)C2CC1C2(C)C (stereo unspecified) | -2 | -291* | 5 | 12 | -10%
O=C(Cn1ncn2c(cc3sccc32)c1=O)NC1CCCC1 | . | 18 | 6 | -77* | .
CN(CC1CCCN(CCc2ccc(Cl)cc2)C1)C(=O)c1ccco1 (stereo unspecified) | 2 | -37 | -1 | -79* | .
COCCN1CN(S(=O)(=O)c2ccccc2)c2nc3ccccc3nc21 | -2 | -1 | -82* | -8 | 1%
CN(C)CCCNC(=O)/C(=C/c1ccc(-c2ccc([N+](=O)[O-])cc2)o1)NC(=O)c1ccccc1 | -9 | ? | 14 | -99* | .
CN(Cc1ccccc1)C(=O)c1ccc(Nc2nc(C(N)Cc3ccccc3)cs2)nc1 (stereo unspecified) | ? | . | -24 | . | .
CCOc1ccccc1NC(=O)COc1coc(CN2CCc3ccccc3C2)cc1=O | 1 | 2 | -4 | 1 | .
Oc1[nH]c2ccccc2c1N=Nc1ccccn1 | 6 | 20 | 0 | 8 | .
O=c1c(-c2ccc(O)cc2)coc2cc(O)cc(O)c12 | -25 | 1 | 1 | 2 | -1%
Cc1cc(C)nc(SCc2ccc(C(=O)N/N=C/c3cccc(O)c3O)cc2)n1 | -96* | 4 | -95* | 0 | 3.2µM*
Cc1cc(C)cc(Cn2cc(CN3CC(N4CCCCC4)CS3(=O)=O)nn2)c1 (stereo unspecified) | 2 | . | -8 | . | .
CC(C(Sc1ccccc1N)c1ccccc1)[N+](=O)[O-] (stereo unspecified) | -4 | -3 | -16 | -35 | 11µM*
